Assay [1] concerns the target Progesterone receptor (Homo sapiens) (UniProt P06401). Kind of assay: qHTS assay to identify small molecule agonists of the progesterone receptor (PR) signaling pathway (AID 1346784; calls by dose curve; also: nearly all actives have a fitted effect of over 30% in size). The following applies: PR-UAS-bla HEK293T, beta-lactamase FRET ratio, 16 h; series mostly up to 92.4 µM. Summed up: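 PR-UAS-bla HEK 293T cells (beta-lactamase reporter under UAS) in 2% charcoal-stripped FBS, dosed with 23 nL compound after 6 hr, incubated 16hr at 37C. LiveBLAzer B/G FRET substrate added, fluorescence read after 2 hours.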
Background: qHTS replaces the single test concentration by a dilution series.

Assay [2] shares this target. Kind of assay: qHTS assay to identify small molecule antagonists of the progesterone receptor (PR) signaling pathway (AID 1346795; active = well fitted inhibition curve with a large enough effect in the signal ratio in the repeat runs, not every such curve was filed as active; the % refers to the signal ratio). The following applies: PR-UAS-bla HEK293T, beta-lactamase FRET ratio, 16 h; series mostly up to 92.4 µM. Summed up: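 PR-UAS-bla HEK293T cells with beta-lactamase reporter under UAS control, in 2% charcoal-stripped FBS, treated with compounds plus 1 nM promegestone (R5020, final) for 16 hr at 37C. Read-out: FRET beta-lactamase substrate fluorescence after 2 hr at room temperature.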

A short description of assay [3]: qHTS assay to identify small molecule antagonists of the progesterone receptor (PR) signaling pathway - cell viability counter screen (AID 1346798). Also: nearly all actives have a fitted effect of over 50% in size. The settings on record: PR-UAS-bla HEK293T viability, CellTiter-Glo luminescence, 16 h; series mostly up to 92.4 µM. Summed up:
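PR-UAS-bla HEK293T cells, 3,000/well in 2% charcoal-stripped FBS medium, dosed with compounds plus R5020 agonist and incubated 16 h at 37C. Viability then measured in the same wells by CellTiter-Glo luminescence after 30 min at RT.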

Assay [4] is described as follows: qHTS assay to identify small molecule agonists of the progesterone receptor (PR) signaling pathway - cell viability counter screen (AID 1346799; calls by dose curve; also: nearly all actives have a fitted effect of over 45% in size). The settings on record: PR-UAS-bla HEK293T viability, CellTiter-Glo luminescence, 16 h; series mostly up to 92.4 µM. Summed up:
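Counter screen in the PR-UAS-bla HEK293T wells (2% charcoal-stripped FBS, 16 h compound exposure at 37 C) after the bla read. CellTiter-Glo added, 30 min at room temperature, luminescence read as cell viability.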

Assay [5] is described as follows: qHTS assay to identify small molecule antagonists of the TGF-beta/Smad signaling pathway - cell viability counter screen (AID 1346824). Also: nearly all actives have a fitted effect of over 50% in size. The following applies: SBE-bla HEK293T viability, CellTiter-Glo luminescence; series mostly up to 76.8 µM. Summed up: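 Cytotoxicity counter-screen run in the same wells as the beta-lactamase Smad reporter read: CellTiter-Glo luminescence after 30 min at room temperature. HEK 293T SBE-bla cells had 5 hr compound exposure at 37 C with TGF-beta1 (0.25 ng/mL stock).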

Assay [6] can be described thus: qHTS assay to identify small molecule agonists of the TGF-beta/Smad signaling pathway - cell viability counter screen (AID 1346829). Also: top concentration of the series differs between compounds; nearly all actives have a fitted effect of over 45% in size. The following applies: SBE-bla HEK293T viability, CellTiter-Glo luminescence, 5 h; series mostly up to 76.8 µM. Summed up: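 Same-well cytotoxicity: CellTiter-Glo added after the 2 hr room-temperature beta-lactamase substrate step, luminescence measured 30 min later; cells had 5 hr of compound at 37 C.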

The nature of assay [7]: qHTS assay to identify small molecule agonists of the TGF-beta/Smad signaling pathway (AID 1346859; active = well fitted activation curve with a large enough effect in the signal ratio in the repeat runs, not every such curve was filed as active; the % refers to the signal ratio). The settings on record: SBE-bla HEK293T, TGF-beta/Smad beta-lactamase reporter, 5 h; series mostly up to 76.8 µM. Summed up:
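SBE-bla HEK293T cells plated overnight, then compound exposure for 5 h at 37 C. Beta-lactamase reporter read with LiveBLAzer B/G FRET substrate after 2 h at room temperature, fluorescence at 405 nm excitation, 460/530 nm emission.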

Assay [8] is described as follows: Human pregnane X receptor (PXR) small molecule agonists, qHTS cell viability counter screen (AID 1346977). Also: nearly all actives have a fitted effect of over 50% in size. The following applies: PXR-Luc HepG2 viability, CellTiter-Fluor, 24 h; series mostly up to 92.4 µM. Summed up:
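PXR-Luc HepG2 cells (2,000/well, 5% charcoal-stripped FBS) preincubated 5 hr, then exposed to compounds 24 hr at 37 C. Viability read in the same wells by CellTiter-Fluor fluorescence, reagent added at 23 hr, 1 hr incubation.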

A short description of assay [9]: Caspase-3/7 induction in HepG2 cells by small molecules, qHTS assay (AID 1346978). Also: nearly all actives have a fitted effect of over 15% in size. The settings on record: HepG2 caspase-3/7 activation, Caspase-Glo luminescence, 17 h; series mostly up to 92.4 µM. Summed up: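 Caspase-3/7 induction was measured by Caspase-Glo 3/7 luminescence (30 min, room temperature) after a 17 hr compound exposure of wild-type HepG2 cells seeded at 2,000 per well and pre-incubated 5 hr.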

Assay [10] is described as follows: Caspase-3/7 induction in CHO-K1 cells by small molecules, qHTS cell viability counter screen (AID 1346979). Also: nearly all actives have a fitted effect of over 35% in size. The settings on record: CellTiter-Fluor fluorescence, 17 h; series mostly up to 92.4 µM. Summed up: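 Wild-type CHO-K1 cells (1,500/well) treated with compound after 5 h plating; after 16 h at 37C, viability read as CellTiter-Fluor fluorescence following 1 h reagent incubation, in the same wells as the caspase read.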

The nature of assay [11]: Caspase-3/7 induction in CHO-K1 cells by small molecules, qHTS assay (AID 1346980). Also: nearly all actives have a fitted effect of over 15% in size. The following applies: CHO-K1 caspase-3/7 induction, Caspase-Glo luminescence, 17 h; series mostly up to 92.4 µM. Summed up: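 Luminescent Caspase-Glo 3/7 read (30min, room temperature) quantified apoptosis induction. Cells were wild-type CHO-K1, treated with compound for 17hr at 37 C and 5% CO2.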

Assay [12] is described as follows: Caspase-3/7 induction in HepG2 cells by small molecules, qHTS cell viability counter screen (AID 1346981). Also: nearly all actives have a fitted effect of over 30% in size. The settings on record: CellTiter-Fluor fluorescence, 17 h; series mostly up to 92.4 µM. Summed up:
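Cell viability is measured as a cytotoxicity counter screen alongside the Caspase-Glo 3/7 readout in identical wells. Wild-type HepG2 cells are treated with test compounds for 16 hr at 37 C before CellTiter-Fluor addition and a 1-hr incubation.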

Assay [13] has as its target Cytochrome P450 2C19 (Homo sapiens) (UniProt P33261). Kind of assay: Cytochrome P450 Family 2 Subfamily C Member 19 (CYP2C19) small molecule antagonists: luciferase reporter qHTS assay (AID 1671197). Also: nearly all actives have a fitted effect of over 65% in size. Also: potency is read from the fitted curve at half-maximal effect. The following applies: P450-Glo CYP2C19 enzyme, luciferin luminescence, 1 h; series mostly up to 115 µM. Summed up: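 Quantitative high-throughput screen of the Tox21 library using CYP2C19 with proluciferin substrate. Reaction: NADPH regeneration, 37C, 1 h, after 10 min compound preincubation at room temperature. Readout: luminescence.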
On the technique in general: In a reporter assay the amount or activity of a reporter protein is the signal.

In assay [14] the target is Thyrotropin-releasing hormone receptor (Homo sapiens) (UniProt P34981). Kind of assay: qHTS assay to identify small molecule antagonists of the thyrotropin-releasing hormone receptor (TRHR) signaling pathway (AID 1346877; active = well fitted inhibition curve with a large enough effect in the repeat runs, not every such curve was filed as active). The settings on record: TRHR-HEK293, TRH-induced calcium fluorescence, antagonist mode; series mostly up to 51.3 µM. Summed up: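 Antagonism is measured as suppression of the calcium response to 1 nM TRH in TRHR-HEK293 cells that have been dye-loaded for 2 h at 37 °C after overnight plating. Each compound is tested at 15 concentrations in triplicate.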

For assay [15] the target is unchanged. Kind of assay: qHTS assay to identify small molecule agonists of the thyrotropin-releasing hormone receptor (TRHR) signaling pathway (AID 1346891; calls by dose curve). The following applies: TRHR-HEK293 calcium fluorescence, agonist mode; series mostly up to 57.6 µM. Summed up:
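HEK293 cells expressing TRHR plated 18 h at 37 C/5% CO2, calcium dye-loaded 2 h at 37 C, then compound added (agonist mode); kinetic calcium fluorescence read 3 min at 1 s intervals; 15 concentrations in triplicate.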

Assay [16] concerns the target Nuclear receptor subfamily 1 group I member 2 (Homo sapiens) (UniProt O75469). Kind of assay: Human pregnane X receptor (PXR) small molecule agonists, qHTS assay (AID 1346982). Also: nearly all actives have a fitted effect of over 35% in size. The settings on record: PXR-Luc HepG2, CYP3A4 luciferase reporter, 24 h; series mostly up to 92.4 µM. Summed up: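 Cells: HepG2 stably carrying PXR-Luc. Medium held 5% charcoal-stripped FBS. Compounds in DMSO added after 5 hr plating, incubated 24 hr, then luminescence quantified with ONE-Glo.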

The target in assay [17] is Cytochrome P450 2D6 (Homo sapiens) (UniProt P10635). Kind of assay: Cytochrome P450 Family 2 Subfamily D Member 6 (CYP2D6) small molecule antagonists: luciferase reporter qHTS assay (AID 1671196). Also: nearly all actives have a fitted effect of over 50% in size. Also: potency is read from the fitted curve at half-maximal effect. The following applies: P450-Glo CYP2D6 enzyme assay, luciferin luminescence, 1 h; series mostly up to 115 µM. Summed up: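 Enzyme and proluciferin substrate were first combined with test chemical for 10 min at room temperature. Adding NADPH regeneration solution started a 1 h reaction, stopped with luciferin detection reagent and read by luminescence 20 min later.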

Structures are written as SMILES. Inconclusive results are not listed. More than one record can exist for a structure, and the calls need not agree. Active and inactive are the calls of the source. Unless noted, calls follow the shape of the dose curve; as a rule, active = well fitted curve in the direction sought with a large enough effect in the repeat runs; inconclusive = weak or mixed curves; inactive = no such curve, though single readings can be large; an effect the other way counts as inactive or inconclusive.

Cytochrome P450 2C19 (Homo sapiens), sequence (P33261 whole entry, looked up): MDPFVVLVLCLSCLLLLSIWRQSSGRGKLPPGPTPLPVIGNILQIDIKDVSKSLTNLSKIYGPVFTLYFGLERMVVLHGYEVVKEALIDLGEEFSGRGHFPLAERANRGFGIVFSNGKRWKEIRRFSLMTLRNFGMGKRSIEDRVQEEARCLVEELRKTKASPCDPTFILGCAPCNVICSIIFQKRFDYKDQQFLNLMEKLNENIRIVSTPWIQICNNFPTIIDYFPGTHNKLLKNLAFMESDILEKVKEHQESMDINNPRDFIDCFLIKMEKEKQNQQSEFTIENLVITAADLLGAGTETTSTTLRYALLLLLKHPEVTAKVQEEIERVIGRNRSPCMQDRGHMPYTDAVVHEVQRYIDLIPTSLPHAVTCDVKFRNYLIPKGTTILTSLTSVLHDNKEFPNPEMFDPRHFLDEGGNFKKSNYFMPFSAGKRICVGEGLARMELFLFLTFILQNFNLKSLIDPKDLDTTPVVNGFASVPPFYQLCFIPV
Cytochrome P450 2D6 (Homo sapiens), sequence (P10635 whole entry, looked up): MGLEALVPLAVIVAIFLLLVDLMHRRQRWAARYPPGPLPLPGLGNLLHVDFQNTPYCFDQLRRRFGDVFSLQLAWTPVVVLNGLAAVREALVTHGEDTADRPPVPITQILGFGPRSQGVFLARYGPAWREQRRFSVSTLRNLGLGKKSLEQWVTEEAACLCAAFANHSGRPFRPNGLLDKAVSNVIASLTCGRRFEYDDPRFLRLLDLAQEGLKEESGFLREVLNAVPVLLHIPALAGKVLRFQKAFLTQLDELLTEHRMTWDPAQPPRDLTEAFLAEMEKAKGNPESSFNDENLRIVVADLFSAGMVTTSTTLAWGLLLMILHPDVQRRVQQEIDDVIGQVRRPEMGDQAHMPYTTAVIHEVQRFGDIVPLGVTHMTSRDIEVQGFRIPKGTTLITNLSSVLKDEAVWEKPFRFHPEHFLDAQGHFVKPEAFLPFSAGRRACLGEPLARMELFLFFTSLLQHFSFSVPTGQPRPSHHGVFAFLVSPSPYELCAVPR
Progesterone receptor (Homo sapiens), sequence (P06401 whole entry, looked up): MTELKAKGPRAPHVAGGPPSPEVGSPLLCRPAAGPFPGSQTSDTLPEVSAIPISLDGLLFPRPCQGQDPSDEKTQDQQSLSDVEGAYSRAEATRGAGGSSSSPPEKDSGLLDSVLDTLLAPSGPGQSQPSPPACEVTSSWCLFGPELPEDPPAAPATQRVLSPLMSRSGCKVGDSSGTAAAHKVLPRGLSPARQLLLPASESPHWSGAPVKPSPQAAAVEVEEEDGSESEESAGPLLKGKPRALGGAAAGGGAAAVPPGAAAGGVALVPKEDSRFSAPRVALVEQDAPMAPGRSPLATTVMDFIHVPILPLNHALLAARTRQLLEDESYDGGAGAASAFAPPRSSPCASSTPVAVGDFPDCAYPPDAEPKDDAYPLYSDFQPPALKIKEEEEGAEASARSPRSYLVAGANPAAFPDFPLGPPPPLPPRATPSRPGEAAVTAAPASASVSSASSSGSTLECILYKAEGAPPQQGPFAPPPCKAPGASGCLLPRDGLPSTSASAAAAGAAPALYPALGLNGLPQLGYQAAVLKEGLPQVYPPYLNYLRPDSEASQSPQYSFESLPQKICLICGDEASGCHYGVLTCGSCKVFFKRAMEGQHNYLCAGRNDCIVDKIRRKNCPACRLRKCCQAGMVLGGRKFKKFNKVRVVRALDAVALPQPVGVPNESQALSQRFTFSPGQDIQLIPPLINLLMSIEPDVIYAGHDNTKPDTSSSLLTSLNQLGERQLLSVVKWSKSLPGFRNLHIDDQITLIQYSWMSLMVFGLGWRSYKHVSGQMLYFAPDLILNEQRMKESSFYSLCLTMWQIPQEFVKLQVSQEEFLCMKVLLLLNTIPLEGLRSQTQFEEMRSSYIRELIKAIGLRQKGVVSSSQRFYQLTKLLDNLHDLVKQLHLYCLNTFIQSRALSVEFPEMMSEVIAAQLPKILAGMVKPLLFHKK
Thyrotropin-releasing hormone receptor (Homo sapiens), sequence (P34981 whole entry, looked up): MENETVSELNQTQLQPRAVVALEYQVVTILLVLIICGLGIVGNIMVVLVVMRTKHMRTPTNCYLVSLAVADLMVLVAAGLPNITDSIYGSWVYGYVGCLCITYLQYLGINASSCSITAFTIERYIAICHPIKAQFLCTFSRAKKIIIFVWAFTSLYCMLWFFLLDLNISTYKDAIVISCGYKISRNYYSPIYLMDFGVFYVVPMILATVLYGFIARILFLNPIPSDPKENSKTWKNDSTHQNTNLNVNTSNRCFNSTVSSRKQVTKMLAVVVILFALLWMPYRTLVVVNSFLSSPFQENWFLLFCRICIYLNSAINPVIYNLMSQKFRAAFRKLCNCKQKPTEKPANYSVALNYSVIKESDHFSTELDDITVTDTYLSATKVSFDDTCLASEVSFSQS
Nuclear receptor subfamily 1 group I member 2 (Homo sapiens), sequence (O75469 whole entry, looked up): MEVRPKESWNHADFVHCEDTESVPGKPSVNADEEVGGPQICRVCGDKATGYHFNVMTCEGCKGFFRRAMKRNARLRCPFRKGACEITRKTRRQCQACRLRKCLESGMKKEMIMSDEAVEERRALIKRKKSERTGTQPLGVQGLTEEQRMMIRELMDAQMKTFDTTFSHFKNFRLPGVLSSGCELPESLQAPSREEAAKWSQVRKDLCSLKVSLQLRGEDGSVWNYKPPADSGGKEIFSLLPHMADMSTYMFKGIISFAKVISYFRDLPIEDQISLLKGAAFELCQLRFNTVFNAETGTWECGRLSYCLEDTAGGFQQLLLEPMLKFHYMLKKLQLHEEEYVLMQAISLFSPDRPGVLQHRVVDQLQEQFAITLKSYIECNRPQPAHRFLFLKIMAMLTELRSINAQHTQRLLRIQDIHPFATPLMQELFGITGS

For the molecule `CC(C)(C)NC[C@H](O)COc1nsnc1N1CCOCC1`, the Potency entry in assay [1], in [2], in assay [3], in assay [4], in assay [5] and in assay [6] was “inactive” in each case. Besides, the Potency result in [7], in [8], in [9], in assay [10], in [11] and in assay [12] was “inactive” each time. In [13], the Potency entry was “inactive”.

With `COC(=O)CCCCC(=O)OC`, the Potency result in [1], in [2], in assay [3], in [4], in assay [5] and in assay [7] was “inactive” each time. Also, the Potency result in assay [14], in assay [8], in assay [9], in [10], in assay [11] and in assay [12] was “inactive” in each case. Moreover, the Potency entry in assay [16], in [17] and in assay [13] was “inactive” in each case. In addition, the result in [15] was inactive.

With `N#CCC(=O)O`, the Potency result in assay [1], in assay [2], in assay [3], in assay [4], in [5] and in [6] was “inactive” each time. The Potency entry in assay [7], in assay [14], in [9], in assay [10], in [11] and in [12] was “inactive” each time. Besides, the Potency entry in [17] and in assay [13] was “inactive” each time. Further, in assay [15], the result was inactive.

Consider `CCCCCCC(=O)O`, for which the Potency result in assay [1], in assay [2], in [3], in [4], in [5] and in [6] was “inactive” in each case. The Potency entry in [7], in [9], in [10], in [11], in [12] and in assay [16] was “inactive” in each case. Further, the Potency entry in assay [17] and in [13] was “inactive” in each case.

Regarding `O=Cc1ccc(CO)o1`, the Potency result in [1], in assay [2], in [3], in [4], in assay [5] and in assay [6] was “inactive” throughout. In addition, the Potency result in assay [7], in [14], in assay [9], in assay [10], in assay [11] and in assay [12] was “inactive” in each case. Further, the Potency result in [16], in assay [17] and in assay [13] was “inactive” in each case. In addition, the outcome in [15] was inactive.

Take `CC[N+](CC)(CC(=O)Nc1c(C)cccc1C)Cc1ccccc1`: the Potency result in [1], in [2], in assay [3], in assay [4], in [5] and in [6] was “inactive” in each case. The Potency entry in [7], in assay [8], in [9], in [10], in assay [11] and in assay [12] was “inactive” in each case. In addition, the Potency was 11.2 nM (active) and inactive in assay [17]; 39.9 µM (active) and inactive in assay [13].

As to `O=C1C(N(CO)C(=O)NCO)N(CO)C(=O)N1CO` (centres undefined), the Potency result in assay [1], in assay [2], in assay [3], in assay [4], in [5] and in assay [7] was “inactive” each time. Further, the Potency result in [14], in [8], in [9], in assay [10], in [11] and in assay [12] was “inactive” in each case. The Potency entry in [16], in assay [17] and in assay [13] was “inactive” each time. The outcome in assay [15] was inactive.

For the molecule `O=[N+]([O-])c1ccccc1C(F)(F)F`, the Potency result in assay [1], in [2], in assay [3], in assay [4], in assay [5] and in [6] was “inactive” in each case. The Potency entry in assay [7], in assay [14], in [9], in assay [10], in assay [11] and in [12] was “inactive” throughout. The Potency entry in [16] and in assay [17] was “inactive” throughout. Moreover, in [15], the outcome was inactive. The Potency in assay [13] was 6.95 µM (active) and inactive.

Consider `OC1CCCCC1`, for which the Potency entry in assay [1], in [2], in assay [3], in [4], in assay [5] and in assay [6] was “inactive” in each case. For the same molecule, the Potency entry in assay [7], in [9], in assay [10], in [11], in assay [12] and in assay [16] was “inactive” in each case. For the same molecule, the Potency entry in [17] and in assay [13] was “inactive” throughout.

The values above are taken from PubChem BioAssay (Tox21).
